This note sets out measurements from the supplement of paper PMC6555819.

This test has as its system VDR:RXRa (NR concentration 270 nM, RXRa partner concentration 90 nM). The test can be described thus: PBM binding z-score (relative to random genomic background probes); higher = stronger binding; sequences stand for … in GC…GCGATTGACAGCGTAGAATGAAGG
The procedure: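 Protein-binding microarray (Agilent 4x180K custom design, double-stranded 60-nt probes: 5' GC cap, 34-nt variable region, 24-nt constant primer region; full probe sequence given). Purified or IVT nuclear receptor:RXRα heterodimers (3:1 NR:RXRα, mostly 270:90 nM) or homodimers were incubated for 1 h in PBS with 2% milk and no ligand, then detected with Alexa488 antibodies. Fluorescence from o1-orientation probes (~5 replicates averaged) was converted to z-scores against 500 random hg19 background probes. Variable regions are seed direct-repeat (DR0–DR5) sites, all their single-nucleotide variants and half-site ablations.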
In turn, TCTTGTAGATCAATAGAGGATAAGAAAGTGCGCT gave a PBM binding z-score of 0.432.
In turn, GCTTATGGGTCAAAGGTTATAGCATGAATAGAAT showed a PBM binding z-score of 4.82.
For TATACAGGGTCAAACGCCAGAGTACGAATGTCGA the value was 5; for CCTAGCAGGCCAAGCTGGGTCACTCAAGGCTTGA, 0.17; for TCTTGTAGATCAAAGGCTAAGAAAGCCGAAGCCT, -0.203.
The sequence CCTACTGGGCCATCAGGTCATTGAAATCAACGTT yielded a PBM binding z-score of 1.28.
For CGTCCAAGGTCAAGGTAAGTGAAAGAGACTCGAA the value was 3.76.
For CAAACTAGGTGACGAAAGGTCAAAGTCGAATGAC the value was 5.16; for CCTGCTAGGGCAATGGTCAGCTAAAGCAGCTCGC, -0.874.
For CCTAGTGGGCCATTCAGAGGTCATTGATCATATG the value was 3.85.
With CGAACTAGGTCAGAACAAGACAGTGAAGGATGAT, the PBM binding z-score was found to be 0.215.
CGTCCCAGGTCAATGCTAGGTCAGTGAAAGCATT: the PBM binding z-score worked out at 3.68.
Take TCAAGTAGGTTACCAATGGGGCATTCAGCTTTCT: the PBM binding z-score is 0.549.
CGTGCTAGGTCAATGGTCAGCTAAAGCAGCTCGC showed a PBM binding z-score of 0.97.
As for CAAACTAGGTCAAGAAAGGTCAAAGTCGAATGAC, the PBM binding z-score turned out to be 6.44.
In the case of TCTATTAGTTGATTAGCGCAACCGAAACAGCGGA, the PBM binding z-score was determined as 0.694.
The sequence GCTGCTAGGTCAGGTTGGTCAGCTAGCGGGTACG gave a PBM binding z-score of 0.267.
ATTGAAAGGTCGTGAGGTGAGTATACAGAAAGGC: the PBM binding z-score turned out to be 3.71.
The sequence TCTTGTAGATCAACAGGAGGTTAAGAACGATCGA gave a PBM binding z-score of 0.419.
ATCGCAAGGTCGAAGGTGAGTATACCCACCCGAA gave a PBM binding z-score of 1.8.
For CCTTACGGGCCACTCCAGGTTATAGCATCGGAGT the value was -0.25; for CGTCCAAGGTCAGACAGGTCAGTGAATGCCGAGT, 5.82; for CCTAGCAGGCCAATCTGGGTCACTCAAGGCTTGA, 0.724.
For CCGACTGGGGCAACGTTACCATAACGCACAGCCA the value was -0.557; for CGTCAAAGTTCAGCTAAGGTAACGTAAAGCACGC, 3.33.
CCGACTGGGGCAGAAAGGTTACCATACCATCCGG had a PBM binding z-score of 0.836.
For AGTCAAAGCTCAGGACGAGGTAACGTAAAGCACG the value was -0.317; for CCGACTGCGGCAAAGGTTACCATACTCAGTACGA, 0.959; for CCGACTGGGGAAAAGGTTACCATACTCAGTACGA, 0.397.
Turning to CAAACTAGGTCAGCGGAAGGTCAAAGTCCGCATG, the PBM binding z-score was 5.07.
Sequence CCGACTGGGGCAGTAAGGTTACCATACCATCCGG yielded a PBM binding z-score of 0.907.
For the sequence ACTAGCAGGCCAAGTTTGGGGCACTCAAACAAAG, the PBM binding z-score was -0.558.
As to GCAGACAGGTGAAACGCAGCTAACTCAGGGTGGC, the PBM binding z-score is -0.847.
GCACATAGGTAATACAAGGTGAAAGTCCGATTGT: the PBM binding z-score came to 0.394.
Regarding CCTTACGGGTCACTGCCAGGTTATAGCATTTGGA, the PBM binding z-score came to 3.73.
For the sequence CCTAGCAGGCCAGGGTCACTCTAGCATTTCGCTT, the PBM binding z-score was 2.45.
As for ACTTACGGGTCAACGAGGTTATAGAACGCGTATA, the PBM binding z-score came out at 7.78.
On to TCGAGTAGGTTAGACGGGGCATTCAGCCAACATA, for which the PBM binding z-score turned out to be 1.29.
As to CGTCCAAGGTCATAGGAGGTCAGTTAAGACAGAT, the PBM binding z-score was found to be 6.3.
TCATATATGTAAAAGGTGAAAGTCGGTGTGGTAA came in with a PBM binding z-score of 1.24.
